The sample as a whole holds a higher share of hits than the screen did.
TbPYK inhibitor: T. brucei pyruvate kinase inhibition | TbPYK enzyme, Kinase-Glo Plus ATP luminescence, 45 min | 410,000 tested, 0.12% active | AID 624173 | Potency, µM (top dose mostly 76.8 µM), for inactives: at the top dose activity, negative = inhibition, actives largely listed as inhibitors | Q57TT1; also: potency is read from the fitted curve at half-maximal effect; % is scaled to controls: 0 for no effect and ±100 for the full control effect; nearly all actives have a fitted effect of over 50% in size
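T. brucei PYK with substrate was exposed to pin-transferred compounds across a concentration series, then started with 130 uM ADP (final). After 45 min at room temperature, Kinase-Glo Plus luminescence was read, normalized and curve-fitted.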
Shiga toxin inh: inhibitors of Shiga toxin in Vero cells; inhibition, % at 38.7 µM; Vero cells, Shiga toxin protein synthesis inhibition reporter; 290,000 tested, 9.2% active; AID 2315; in the data active = inhibition mostly above about 28%, no sharp cut-off; inactive = mostly below about 43%; also: 0% is about no effect
Cycloheximide cs: counter-screen for Shiga toxin inhibitors: cycloheximide protein synthesis inhibition. max response, %. 300,000 tested, 12% active. cell reporter, cycloheximide protein synthesis inhibition counterscreen; in the data active = max response mostly above about 13%, no sharp cut-off; inactive = mostly below about 14%; also: read at 38.3 µM for the half of the compounds with a filed dose; 0% is about no effect
Giardia FBPA inh: inhibitors of Giardia lamblia fructose-1,6-bisphosphate aldolase. A8B2U2. purified Giardia FBPA. Potency, µM (highest dose often 59.6 µM), inactives show top-dose activity, negative = inhibition, hits mostly inhibitors. 290,000 tested, 0.71% active. AID 2451; also: potency is read from the fitted curve at half-maximal effect; % is scaled to controls: 0 for no effect and ±100 for the full control effect; nearly all actives have a fitted effect of over 55% in size
Target sequence (A8B2U2 whole entry, looked up): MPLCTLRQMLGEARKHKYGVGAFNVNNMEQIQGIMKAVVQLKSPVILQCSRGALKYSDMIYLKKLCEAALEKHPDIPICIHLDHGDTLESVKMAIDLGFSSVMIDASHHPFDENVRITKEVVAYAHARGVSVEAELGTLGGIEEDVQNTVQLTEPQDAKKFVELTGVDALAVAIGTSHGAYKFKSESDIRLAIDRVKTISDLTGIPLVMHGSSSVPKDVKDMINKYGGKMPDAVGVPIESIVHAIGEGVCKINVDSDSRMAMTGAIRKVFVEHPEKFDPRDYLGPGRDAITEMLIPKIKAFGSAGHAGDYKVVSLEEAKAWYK
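Giardia FBPA (40 nM reagent) was preincubated 10 min at RT with compound (up to 57.5 uM final), then substrate plus GAPDH/TPI/NAD/arsenate coupling system with diaphorase/resazurin was added; resorufin fluorescence (525/598 nm) was read after 20 min.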
LmPK inhibitor: blocks Leishmania mexicana pyruvate kinase activity; 290,000 tested, 0.37% active; Q27686; Potency, µM (doses to about 57.5 µM), without a hit: at the highest dose activity change, negative = inhibition, usual class: inhibitors; purified LmPK, Kinase-Glo ATP luminescence, 1 h; also: potency is read from the fitted curve at half-maximal effect; % is scaled to controls: 0 for no effect and ±100 for the full control effect
Target sequence (Q27686 whole entry, looked up): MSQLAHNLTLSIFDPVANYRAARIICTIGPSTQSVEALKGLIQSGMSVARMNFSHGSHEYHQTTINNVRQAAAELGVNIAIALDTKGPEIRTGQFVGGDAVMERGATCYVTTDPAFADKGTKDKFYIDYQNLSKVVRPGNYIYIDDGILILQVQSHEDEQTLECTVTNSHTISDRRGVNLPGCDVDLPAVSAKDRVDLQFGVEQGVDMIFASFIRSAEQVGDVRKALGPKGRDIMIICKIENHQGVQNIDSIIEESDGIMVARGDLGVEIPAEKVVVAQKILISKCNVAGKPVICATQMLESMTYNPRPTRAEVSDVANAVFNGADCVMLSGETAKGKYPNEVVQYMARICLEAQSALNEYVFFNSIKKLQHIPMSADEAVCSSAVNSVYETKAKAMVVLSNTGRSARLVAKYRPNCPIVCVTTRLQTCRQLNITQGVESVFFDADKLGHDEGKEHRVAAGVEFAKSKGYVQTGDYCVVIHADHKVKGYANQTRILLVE
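Purified LmPK (0.1 nM) converted ADP (0.1 mM) to ATP with PEP (0.5 mM) in imidazole buffer pH 7.2 with KCl and MgCl2, 1 h at room temperature. ATP was read by Kinase-Glo luminescence; data normalized to uninhibited and no-enzyme controls.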
RE007 growth inh: less growth of the S. pombe RE007 Vpr strain; AID 651644; Potency, µM (titrated, usually from 92.2 µM), inactives show at the top dose activity change, negative = less growth, hits mostly inhibitors; S. pombe RE007 Vpr strain, BacTiter-Glo ATP luminescence, 24 h; 360,000 tested, 0.21% active; active = well fitted falling curve with a large enough effect; inconclusive = small, poorly fitted or top-dose-only effect; inactive = no such curve, though single readings can be large or run the other way; also: potency is read from the fitted curve at half-maximal effect; % is scaled to controls: 0 for no effect and ±100 for the full control effect; nearly all actives have a fitted effect of over 50% in size
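Fission yeast strain RE007, carrying one chromosomally integrated HIV-1 vpr copy, was seeded at OD 0.01 in PMG+AL medium with 23 nL pinned compound. After 24 h at 30 °C and 99% humidity, viability was read by BacTiter-Glo luminescence.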
An asterisk follows results filed as active; ? = inconclusive; · = not tested or not shown; [ ] = another dose, or the depositor's remark. Unless noted, calls follow the shape of the dose curve; as a rule, active = well fitted curve in the direction sought with a large enough effect; inconclusive = small, poorly fitted or top-dose-only effect, or another doubt; inactive = no such curve, though single readings can be large; an effect the other way counts as inactive or inconclusive.

SMILES | TbPYK inhibitor | Shiga toxin inh | Cycloheximide cs | Giardia FBPA inh | LmPK inhibitor | RE007 growth inh
CCOc1ccc(OCCOc2ncnc3ccccc23)cc1 | -5.8% | 68.1 | 41.4* | 0.1% | -3.7% | -0.7%
CCCSC1=NN2CCCC(=O)N=C2S1 | -3.6% | 93.1* | 26.9* | 5.5% | -6.3% | 0.2%
Nc1nnc(Cc2ccccc2F)s1 | -6.8% | -10.0 | 1.8 | 1.5% | 0.0% | -2.3%
CCCn1c(SCC(=O)N2CCc3ccccc3C2)nc(O)cc1=O | -1.5% | · | · | · | · | 8.5%
Cc1ccc(NC(=O)NNC(=O)CN2C(=O)COc3ccccc32)cc1 | 0.4% | 17.6 | -4.8 | 11.0% | 3.4% | -10.5%
c1ccc(Cc2nnc3sc(-c4ccc5c(c4)OCCO5)nn23)cc1 | -17.8% | 55.7 | 36.0* | 6.9% | 5.5% | -19.4%
C/C(=N\Nc1ccccc1[N+](=O)[O-])c1ccc(N2CCOCC2)cc1 | -7.1% | 86.4* | 20.7* | -6.2% | -2.5% | -19.6%
COC(=O)c1ccccc1NC(=O)c1c(C)oc2ncn(C)c(=O)c12 | 5.4% | · | · | · | · | ·
CC(=O)c1ccc(NC(=O)c2ccc(NC(=O)CCS(=O)(=O)c3cccs3)cc2)cc1 | -0.4% | 192.5* | 18.3* | -2.5% | 1.5% | 12.9%
COC(=O)c1sc(N2C(=O)C(O)=C(C(=O)c3ccc(C)o3)C2c2ccc([N+](=O)[O-])cc2)nc1C (configuration not stated) | 2.9% | 69.4* | 39.0* | · | -19.7% | -17.1%
COc1ccc(C(=O)CSC(=S)N2CCCCC2)cc1 | -7.8% | · | · | · | · | -16.8%
Fc1ccccc1Cn1nnc(-c2ccc3c(c2)OCO3)n1 | 0.6% | 87.7* | 43.5* | 3.1% | -4.4% | -15.0%
O=C(Nc1c[nH]c2c(Cl)cccc2c1=O)N1CCN(c2ccccn2)CC1 | 3.4% | 28.1 | 15.6* | 7.2% | 3.6% | -1.2%
CCOc1cc(/C=C/c2ccc3cccc([N+](=O)[O-])c3n2)cc(Cl)c1O | -14.4% | 22.4 | 10.8* | -5.8% | 3.5% | 17.3%
NNC(=O)c1cccc(COc2ccccc2Br)c1 | 3.0% | 100.1* | 81.4* | -6.0% | -4.6% | -5.2%
Cc1ccc(O)c(NC(=O)c2ccccc2-c2ccccc2C(=O)O)c1 | -1.8% | · | -1.1 | 17.6% | 6.1% | 8.5%
N/C(=N\OC(=O)c1ccc(F)cc1)c1ccc(Br)cc1 | -3.4% | 70.1* | 33.0* | 1.0% | -1.8% | -27.8%
O=C1NCCN/C1=C\C(=O)c1cccc(Br)c1 | -0.1% | 71.6* | 34.2* | 6.9% | -0.2% | -25.4%
Cc1ccc(NC(=O)CN(C)CC(=O)Nc2ccccc2-c2ccccc2)cc1 | 4.9% | -9.1 | -1.0 | -6.1% | 6.7% | -11.2%
COc1ccc(C(=O)Nc2c(Cl)cc(Cl)cc2C(=O)N2CCOCC2)cc1 | 2.7% | -6.6 | -2.2 | -0.8% | -3.8% | -10.6%
COc1ccc(O)c(-c2cc(-c3ccccc3[N+](=O)[O-])[nH]n2)c1 | -9.3% | -3.5 | 24.8* | -3.4% | 1.2% | 18.7%
COc1ccc(CC(=O)NNC(=O)c2ccc(Br)o2)cc1 | -0.1% | -12.2 | 1.9 | · | 0.2% | -3.9%
O=C(CSc1ncnc2sc3c(c12)CCCCC3)NCc1ccco1 | -0.6% | 103.4* | 63.1* | 12.3% | 5.4% | -2.7%
Cc1nc(N=C(N)N)nc2ccccc12 | 3.8% | -3.9 | 7.8 | 0.7% | 2.9% | -2.6%
Cc1cccc(-n2ncc3c2CCCC3NC(=O)CC(F)(F)F)c1C (configuration not stated) | 0.5% | -7.1 | -3.4 | -4.1% | 0.9% | 16.8%
SMILES | TbPYK inhibitor | Shiga toxin inh | Cycloheximide cs | Giardia FBPA inh | LmPK inhibitor | RE007 growth inh
COc1cccc(N2C(=O)CSC23C(=O)N(CC(=O)Nc2cccc(Cl)c2)c2ccccc23)c1 (configuration not stated) | -4.9% | · | · | · | · | ·
COCc1c(C(=O)N/N=C(/C)c2ccc(OCc3ccccc3)cc2)nnn1-c1nonc1N | 1.6% | 96.9* | 23.1* | 0.7% | 4.4% | 13.1%
CN(CCO)c1cccc2c1S(=O)(=O)N[C@@H](Cc1ccccc1)CO2 | -9.1% | · | · | · | · | -9.4%
O=C(Nc1ccc(F)c([N+](=O)[O-])c1)c1ccc2c(c1)OCCO2 | 1.5% | 54.8* | 33.1* | -5.8% | 7.2% | 7.5%
Cc1ncc([N+](=O)[O-])n1S(=O)(=O)c1ccc2c(c1)OCCO2 | -11.1% | · | · | · | · | -6.0%
CCCCN(CC)C(=O)C1CCCN(c2ncnc3c2nc2n3CCCCC2)C1 (configuration not stated) | 0.0% | · | · | · | · | ·
NC(=O)C1CCN(C(=O)CCSc2ccc(Cl)cc2)CC1 | 45.2% | 27.5 | 24.8 | 1.5% | 0.1% | -8.2%
CCOC(=O)C/C(C)=N/NC(=O)c1cccs1 | 0.9% | 71.4* | 22.1* | -5.2% | 1.5% | -9.3%
CCc1ccc(NC(=O)N(Cc2ccco2)C(C)c2cccs2)cc1 (configuration not stated) | 0.2% | 51.6* | 21.3* | -0.7% | 2.9% | -3.2%
COc1ccc(-c2cn(CCO)c(-c3ccc(Cl)nc3)n2)cc1 | -1.5% | · | · | · | · | -13.0%
Cc1ccc(C(=O)OC(C)C(=O)NC(C)CCc2ccccc2)o1 (configuration not stated) | -8.4% | · | · | · | · | 4.8%
O=c1nc(N/N=C/C=C/c2ccccc2)cn[nH]1 | -16.0% | 67.3* | 36.5* | -28.1% | ? | -1.0%
O=C(N/N=C\c1cccc(Cl)c1)c1ccc(Cn2cc(Br)c([N+](=O)[O-])n2)o1 | 3.2% | 24.2* | 8.5 | -5.6% | -3.6% | -12.8%
Cc1ccc(NC(=O)c2c(NC(=O)c3ccccc3Cl)sc3c2CCC3)cc1 | -1.6% | · | · | · | · | ·
O=C1C(Sc2ccccc2)=C[C@@]2(O)CC[C@@H](O)[C@]1(Sc1ccccc1)[C@H]2O | 1.0% | · | · | · | · | -1.9%
CSC(=CC(=O)c1ccccc1)SC | 2.4% | 65.9* | 25.1* | 2.6% | -10.7% | -27.6%
O=C1CCCN2N=C(SCC(=O)N3CCCCC3)SC2=N1 | -0.4% | -1.8 | -2.8 | 4.4% | 1.7% | -11.3%
COc1ccc(-c2cc(C(=O)Nc3ccc(C)c(N)c3)c3ccccc3n2)cc1 | 8.0% | 118.1* | 18.8* | 11.3% | 0.4% | 6.7%
COc1ccc(Oc2cnc3ccccc3n2)cc1 | -1.1% | 51.2* | 30.8* | 1.3% | 2.1% | 17.1%
Cc1ccc(SCc2nc(-c3cccnc3)no2)cc1 | 0.9% | 53.2* | 21.3* | -14.6% | 3.4% | -13.6%
CC(=O)Nc1c(C(=O)Nc2ccc3c(c2)OCO3)oc2ccccc12 | -1.0% | 113.8* | 41.8* | ? | 1.0% | -4.2%
COc1cc(/C=C/C(=O)OCC(=O)N2c3ccccc3NC(=O)C2(C)C)cc(OC)c1OC | 2.7% | · | · | · | · | -12.2%

Compound activity (PubChem BioAssay)
